Key:
Assay in all cases: PBM binding z-score (relative to random genomic background probes); higher = stronger binding; sequences stand for … in GC…GCGATTGACAGCGTAGAATGAAGG
[1] = test system: FXR:RXRa (NR concentration 270 nM, RXRa partner concentration 90 nM)
Outline: (§1)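 Binding z-scores take random background probes as their reference. They come from custom Agilent 4×180K protein-binding microarrays incubated 1 h with ligand-free nuclear receptor dimers, with antibodies against each partner (one per run) detecting binding. Scanned fluorescence was regression-normalized.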

[2] = test system: LXRa:RXRa (NR concentration 270 nM, RXRa partner concentration 90 nM)
Outline: as §1

[3] = test system: LXRa homodimer (NR concentration 270 nM)
Outline: as §1

[4] = test system: LXRb:RXRa (NR concentration 270 nM, RXRa partner concentration 90 nM)
Outline: as §1

[5] = test system: LXRb homodimer (NR concentration 270 nM)
Outline: as §1

[6] = test system: PPARa:RXRa (NR concentration 270 nM, RXRa partner concentration 90 nM)
Outline: as §1

[7] = test system: PPARg:RXRa (NR concentration 180 nM, RXRa partner concentration 90 nM)
Outline: as §1

[8] = test system: PPARg:RXRa 270nM:90nM, anti-RXR (NR concentration 270 nM, RXRa partner concentration 90 nM)
Outline: as §1

[9] = test system: PPARg:RXRa 30nM:10nM, anti-RXR (NR concentration 30 nM, RXRa partner concentration 10 nM)
Outline: as §1

[10] = test system: PPARg:RXRa 90nM:30nM, anti-RXR (NR concentration 90 nM, RXRa partner concentration 30 nM)
Outline: as §1

[11] = test system: PPARg:RXRa DBDmut IVT, anti-RXR (DBD mutation: RXRa K156A/R161A, NR concentration 270 nM, RXRa partner concentration 90 nM)
Outline: as §1

[12] = test system: PPARg:RXRa IVT, anti-PPARg (NR concentration 270 nM, RXRa partner concentration 90 nM)
Outline: as §1

[13] = test system: PPARg DBDmut:RXRa IVT, anti-PPARg (DBD mutation: PPARg1 K132A/R137A, NR concentration 270 nM, RXRa partner concentration 90 nM)
Outline: as §1

[14] = test system: PPARg DBDmut IVT, anti-PPARg (DBD mutation: PPARg1 K132A/R137A, NR concentration 270 nM)
Outline: as §1

[15] = test system: PPARg homodimer (NR concentration 180 nM)
Outline: as §1

[16] = test system: PXR:RXRa (NR concentration 270 nM, RXRa partner concentration 90 nM)
Outline: as §1

[17] = test system: PXR homodimer (NR concentration 270 nM)
Outline: as §1

[18] = test system: RARa:RXR (NR concentration 270 nM, RXRa partner concentration 90 nM)
Outline: as §1

[19] = test system: RARa homodimer (NR concentration 270 nM)
Outline: as §1

[20] = test system: RARb:RXRa (NR concentration 270 nM, RXRa partner concentration 90 nM)
Outline: as §1

Sequence	PBM binding z-score [1]	PBM binding z-score [2]	PBM binding z-score [3]	PBM binding z-score [4]	PBM binding z-score [5]	PBM binding z-score [6]	PBM binding z-score [7]	PBM binding z-score [8]	PBM binding z-score [9]	PBM binding z-score [10]	PBM binding z-score [11]	PBM binding z-score [12]	PBM binding z-score [13]	PBM binding z-score [14]	PBM binding z-score [15]	PBM binding z-score [16]	PBM binding z-score [17]	PBM binding z-score [18]	PBM binding z-score [19]	PBM binding z-score [20]
AGTCAAAGTTCATTAGGTAACGTAAGATTCAGCT	5.94	6.16	5.2	3.29	1.67	4.63	6.37	6.16	3.38	5.54	1.93	4.02	1.72	1.88	3.26	4.83	6.94	3.77	1.92	4.7
CCGAGCAGGCCAGGGTCACTCAAGCATTTCGCTT	2.23	1.75	-0.467	2.16	-1.08	2.97	0.393	1.19	-0.201	0.482	-0.216	0.461	-1.99	-1.55	1.51	2.78	-0.479	3.47	-0.256	2.65
AATCAAAGTTCAGGACGAGGTAACGTAAAGCACG	3.75	4.39	2.25	2.03	0.58	3.2	2.07	2.19	0.724	1.26	-0.649	0.571	0.569	0.969	1.98	2.9	1.19	2.55	1.39	4.19
CGAACTAGGTCAGAATAGGACAGTGAAGGATGAT	1.39	0.992	-0.0335	0.45	-0.693	3.02	5.03	4.31	1.81	3.36	6.67	6.96	2.83	1.87	0.535	0.652	0.356	1.01	0.988	2.73
TCTAGTTGGTCACGGAGGTCACACATGACGGGTA	3.11	3.52	2.42	3.42	0.605	4.06	3.59	4.13	3.55	3.84	2.5	4.34	1.38	0.722	2.93	4.71	1.67	4.56	1.18	4.01
CGTCAAAGTTCAAATAAGGTAACGTAAAGCACGC	7.39	6.55	4.89	4.17	3.25	4.95	4.86	5.6	2.25	4.67	0.597	2.21	0.83	1.03	4.04	5.39	5.14	4.21	2.53	5.08
ATCTCTAGGTAAAGTGCAGTGAAAGATCGATAGA	0.236	0.336	-0.00202	-0.0786	0.221	0.525	0.843	2.05	0.6	1.67	2.44	1.95	0.431	0.336	0.363	-0.0343	0.194	0.372	0.333	0.504
CCTTACGGGTCACCAGGTTATAGCACGACGAGCG	5.57	4.07	0.342	3.43	0.0793	5.41	6.15	6.21	2.59	4.99	3.46	5.18	0.0764	-0.404	2.34	3.72	-0.0319	4.62	1.27	4.27
CCGACTGGGGCAAGGTTTCCATAACGCACAGCCA	-0.141	-0.322	-0.44	-0.321	-0.889	0.606	2.28	2.75	0.608	1.97	2.98	3.2	-0.0108	-1.24	0.216	-0.725	-0.351	-0.351	-0.575	0.592
TCATATAGGTGATACAGGTGAAAGTCGGCATCTA	0.938	1.04	0.153	0.984	-0.0198	2.33	1.96	2.94	3.85	3.55	4.78	4.31	1.81	1.2	1.4	0.783	0.342	0.978	1.22	0.996
CCAAGTAGGTTATGGGGCATTCAGGCAACGGTGA	0.142	0.353	-0.344	0.363	-0.655	2.93	5.23	5.69	4.33	5.84	5.49	4.96	0.251	0.296	1.18	-0.156	-0.101	0.207	0.919	1.05
CGAACTAGGTCATTGACAGGACAGTGATTAGTAA	4.44	3.04	0.786	2	-0.0597	4.69	7.36	6.17	3.71	6.08	8.18	8.17	4.22	2.86	1.7	1.91	0.608	2.36	0.564	3.62
CCAGACAGGTGAAAGGTAACTCATTCTGGTACGC	0.79	0.853	0.0278	1.09	-0.276	3.51	5.48	6.19	3.72	6.34	2.34	3.01	-0.114	-0.175	1.3	1.12	0.37	2.12	1.09	1.4
CCTTACGGGCCACTGACAGGTTATAGCATTTGGA	-0.0975	-0.00158	0.136	-0.0299	-0.59	0.315	0.415	0.0355	-0.0145	-0.254	0.882	0.315	-0.753	-0.329	0.129	-0.136	-0.0803	0.247	0.161	0.69
GGAACGAGGGCAAAGTTGATAGCGTCTGTCGACG	1.43	1.07	-0.457	0.901	-0.56	4.27	7.58	7.44	6.55	7.74	4.61	4.26	0.324	-0.0322	0.905	1.2	-0.0837	1.7	-0.604	2.48
ACTCGGAGGACAAAGCTCAGAGCTACGCCAGTGA	-0.419	-0.663	-0.768	-1.06	-0.958	-0.608	0.401	-0.00696	-0.67	-0.314	-0.219	-0.357	-0.787	-1.32	-1.15	-0.902	-0.759	-1.14	-0.639	0.77
CGAACTAGGTCATTGAGAGGACAGTGAATAGTAA	3.94	2.78	0.422	1.87	-0.333	4.37	7.29	5.99	3.89	5.45	7.95	7.8	1.23	0.676	2.27	2.36	0.174	3.08	-0.238	3.74
CCTCGGAGGACATCAGGAGGTCAGAGCTGCCAGA	1.63	1.87	1.11	1.17	-0.894	1.93	0.267	0.414	-0.801	-0.136	-0.368	0.307	-1.23	-1.84	1.23	2.19	0.0732	2.43	0.115	2.74
TAGCCTAGGTCATTCAGGGGCCCGTATAGAAAGC	4.76	3.93	0.791	2.54	0.963	3.52	1.99	2.34	0.359	1.44	1.73	2.64	0.467	0.786	1.25	2.01	-0.334	2.84	-0.527	3.47
TCTCGTTGGTCACGGAGGTCACACACGACGGGTA	3.3	3.62	1.88	3.75	1.11	3.85	2.5	3.71	2.93	3.47	1.58	3.31	0.735	1.33	2.82	4.37	0.995	4.41	1.01	4.02
GCTAGCAAGCCATTTGGGTCACTCAATGACGGGC	-0.28	-0.493	-0.817	-0.134	-0.898	1.15	0.614	0.042	-0.634	-0.546	0.501	1.28	-0.713	-0.878	-0.494	0.0188	-0.796	0.479	-0.835	0.979
AGAATGAGGTTAGACGTAGATCAGGGAAGAAAGT	0.755	0.774	0.0351	0.67	-0.107	2.02	0.989	1.22	0.406	0.527	3.27	1.52	0.96	1.16	0.901	0.631	0.578	1.17	0.74	1.21
TCTTGTAGATCAATATAGGTTAAGAAAGTGCGCT	0.801	2.72	0.469	1.28	0.58	1.97	0.81	2.09	3.36	2.56	2.95	2.98	1.55	1.13	0.797	1.67	0.304	1.4	1.22	0.676
TCAGACAGGTGAAGGTAAGTCAGGTACGCAGTCG	0.571	0.454	-0.273	0.356	-0.365	0.993	0.552	2.03	4.06	2.93	2.4	1.07	-0.136	-0.843	1.02	0.265	0.282	0.741	0.234	1.08
CCTATTAGTTGACCAAAAGGGCAACCGAAGCTCG	0.908	0.905	0.816	1.02	0.763	1.5	0.545	1.52	0.286	1.18	0.681	1.22	-0.0971	1.05	2.38	1.09	0.687	1.37	1.39	2.51
TGTCAAAGTTCACAGGTAACGTAAGTATCCACAC	6.59	5.87	3.37	4.04	1.49	6.02	8.64	7.43	5.54	7.12	0.161	4.5	1.61	1.53	2.45	4.48	2.4	3.92	1.08	5.05
ATCTCTAGGTACAAGTTCAGTGAATCCCGAGGAT	0.207	0.339	0.332	0.411	0.905	2.42	3.28	4.58	3.23	4.51	0.163	1.47	0.611	0.766	0.56	1.92	1.54	0.393	0.103	1.66
CATACAAGGTCAGCTAGGCCAGAGTAGGGACGGC	5.48	4.64	0.878	2.65	0.921	4.45	3.65	3.36	0.947	2.45	2.49	3.08	1.69	1.12	2.33	2.51	0.612	3.43	1.39	4.89

From the supplement of paper PMC6555819
